Where “and” joins values, the source holds several entries; their conditions need not be identical. Equal entries are not always repeated. Where two headings read alike, the source gives them in different places.
Assays:
DMPK = details: concentration: 1 μM, replicates: in singlicate, n = 1
DRAK1 = system: T1, DRAK1; details: concentration: 1 μM, replicates: in singlicate, n = 1
T1 construct: gene STK17A

DRAK2 = system: T2, DRAK2; details: concentration: 1 μM, replicates: in singlicate, n = 1
T2 construct: gene STK17B

DYRK1A = details: concentration: 1 μM, replicates: in singlicate, n = 1
DYRK1B = details: concentration: 1 μM, replicates: in singlicate, n = 1
DYRK2 = details: concentration: 1 μM, replicates: in singlicate, n = 1
EGFR = details: concentration: 1 μM, replicates: in singlicate, n = 1
EIF2AK1 = details: concentration: 1 μM, replicates: in singlicate, n = 1
EPHA1 = details: concentration: 1 μM, replicates: in singlicate, n = 1
EPHA2 = details: concentration: 1 μM, replicates: in singlicate; n = 1
EPHA3 = details: concentration: 1 μM, replicates: in singlicate, n = 1
EPHA4 = details: concentration: 1 μM, replicates: in singlicate, n = 1
EPHA5 = details: concentration: 1 μM, replicates: in singlicate; n = 1
EPHA6 = details: concentration: 1 μM, replicates: in singlicate, n = 1
EPHA7 = details: concentration: 1 μM, replicates: in singlicate, n = 1
EPHA8 = details: concentration: 1 μM, replicates: in singlicate, n = 1
EPHB1 = details: concentration: 1 μM, replicates: in singlicate, n = 1
EPHB2 = details: concentration: 1 μM, replicates: in singlicate; n = 1
EPHB3 = details: concentration: 1 μM, replicates: in singlicate, n = 1
EPHB4 = details: concentration: 1 μM, replicates: in singlicate, n = 1
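Also: KINOMEscan kinase panel screen.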

SMILES: CN1c2ccc(NCc3ccc(F)cc3)cc2-c2c(cnn2C)S1(=O)=O
- %Inh (DMPK): 0%
- %Inh (DRAK1): 0%
- %Inh (DRAK2): 0%
- %Inh (DYRK1A): 0%
- %Inh (DYRK1B): 16%
- %Inh (DYRK2): 0%
- %Inh (EGFR): 0%
- %Inh (EIF2AK1): 0%
- %Inh (EPHA1): 0%
- %Inh (EPHA2): 12%
- %Inh (EPHA3): 0%
- %Inh (EPHA4): 0%
- %Inh (EPHA5): 0%
- %Inh (EPHA6): 0%
- %Inh (EPHA7): 0%
- %Inh (EPHA8): 0%
- %Inh (EPHB1): 0%
- %Inh (EPHB2): 0%
- %Inh (EPHB3): 6%
- %Inh (EPHB4): 0%

SMILES: Cc1ccc(C(=O)NCC(N)=O)cc1-n1c(C)cc(OCc2ccc(F)cc2F)c(Br)c1=O
- %Inh (DMPK): 0%
- %Inh (DRAK1): 0%
- %Inh (DRAK2): 5%
- %Inh (DYRK1A): 0%
- %Inh (DYRK1B): 0%
- %Inh (DYRK2): 0%
- %Inh (EGFR): 11%
- %Inh (EIF2AK1): 0%
- %Inh (EPHA1): 25%
- %Inh (EPHA2): 40%
- %Inh (EPHA3): 0%
- %Inh (EPHA4): 12%
- %Inh (EPHA5): 0%
- %Inh (EPHA6): 27%
- %Inh (EPHA7): 18%
- %Inh (EPHA8): 15%
- %Inh (EPHB1): 20%
- %Inh (EPHB2): 19%
- %Inh (EPHB3): 25%
- %Inh (EPHB4): 27%

SMILES: COc1ccc(COc2cc(-n3cnc4ccccc43)sc2C(N)=O)cc1 [GSK1024304]
- %Inh (DMPK): 29%
- %Inh (DRAK1): 16%
- %Inh (DRAK2): 0%
- %Inh (DYRK1A): 16%
- %Inh (DYRK1B): 12%
- %Inh (DYRK2): 12%
- %Inh (EGFR): 4%
- %Inh (EIF2AK1): 0%
- %Inh (EPHA1): 0%
- %Inh (EPHA2): 0%
- %Inh (EPHA3): 11%
- %Inh (EPHA4): 0%
- %Inh (EPHA5): 0%
- %Inh (EPHA6): 0%
- %Inh (EPHA7): 6%
- %Inh (EPHA8): 19%
- %Inh (EPHB1): 12%
- %Inh (EPHB2): 9%
- %Inh (EPHB3): 0%
- %Inh (EPHB4): 11%

SMILES: O=C(Nc1cccc(-c2nn3ncccc3c2-c2ccnc(Nc3cccc(C(F)(F)F)c3)n2)c1)c1c(F)cccc1F [GSK299495]
- %Inh (DMPK): 0%
- %Inh (DRAK1): 4%
- %Inh (DRAK2): 0%
- %Inh (DYRK1A): 14%
- %Inh (DYRK1B): 0%
- %Inh (DYRK2): 0%
- %Inh (EGFR): 99.1%
- %Inh (EIF2AK1): 18%
- %Inh (EPHA1): 41%
- %Inh (EPHA2): 0%
- %Inh (EPHA3): 0%
- %Inh (EPHA4): 8%
- %Inh (EPHA5): 0%
- %Inh (EPHA6): 11%
- %Inh (EPHA7): 54%
- %Inh (EPHA8): 49%
- %Inh (EPHB1): 29%
- %Inh (EPHB2): 0%
- %Inh (EPHB3): 14%
- %Inh (EPHB4): 9%

SMILES: Cc1c2ccc(N(C)c3ccnc(Nc4cccc(S(N)(=O)=O)c4)n3)cc2nn1Cc1ccccc1.Cl.Cl [GW787226]
- %Inh (DMPK): 8%
- %Inh (DRAK1): 3%
- %Inh (DRAK2): 16%
- %Inh (DYRK1A): 0%
- %Inh (DYRK1B): 0%
- %Inh (DYRK2): 0%
- %Inh (EGFR): 5%
- %Inh (EIF2AK1): 0%
- %Inh (EPHA1): 21%
- %Inh (EPHA2): 4%
- %Inh (EPHA3): 15%
- %Inh (EPHA4): 21%
- %Inh (EPHA5): 0%
- %Inh (EPHA6): 19%
- %Inh (EPHA7): 0%
- %Inh (EPHA8): 39%
- %Inh (EPHB1): 12%
- %Inh (EPHB2): 20%
- %Inh (EPHB3): 7%
- %Inh (EPHB4): 0%

SMILES: NCCNS(=O)(=O)c1ccc(-c2ccnc3[nH]ccc23)cc1 [GSK977617]
- %Inh (DMPK; 1 µM): 98.6% and 96.7%
- %Inh (DRAK1; 1 µM): 98.5% and 96.6%
- %Inh (DRAK2; 1 µM): 77% and 60%
- %Inh (DYRK1A; 1 µM): 89% and 84%
- %Inh (DYRK1B; 1 µM): 85% and 61%
- %Inh (DYRK2; 1 µM): 86% and 72%
- %Inh (EGFR; 1 µM): 22% and 15%
- %Inh (EIF2AK1; 1 µM): 11% and 0%
- %Inh (EPHA1; 1 µM): 54% and 38%
- %Inh (EPHA2): 0%
- %Inh (EPHA3; 1 µM): 52% and 31%
- %Inh (EPHA4; 1 µM): 6% and 0%
- %Inh (EPHA5): 0%
- %Inh (EPHA6; 1 µM): 5% and 0%
- %Inh (EPHA7; 1 µM): 16% and 15%
- %Inh (EPHA8; 1 µM): 13% and 16%
- %Inh (EPHB1; 1 µM): 23% and 15%
- %Inh (EPHB2): 0%
- %Inh (EPHB3; 1 µM): 11% and 0%
- %Inh (EPHB4; 1 µM): 11% and 1%

SMILES: CCc1ccnc(/C=C/c2n[nH]c3cc(Sc4ccccc4C(=O)NC)ccc23)c1
- %Inh (DMPK): 6%
- %Inh (DRAK1): 12%
- %Inh (DRAK2): 0%
- %Inh (DYRK1A): 8%
- %Inh (DYRK1B): 4%
- %Inh (DYRK2): 0%
- %Inh (EGFR): 0%
- %Inh (EIF2AK1): 14%
- %Inh (EPHA1): 0%
- %Inh (EPHA2): 0%
- %Inh (EPHA3): 0%
- %Inh (EPHA4): 1%
- %Inh (EPHA5): 5%
- %Inh (EPHA6): 0%
- %Inh (EPHA7): 2%
- %Inh (EPHA8): 7%
- %Inh (EPHB1): 4%
- %Inh (EPHB2): 0%
- %Inh (EPHB3): 0%
- %Inh (EPHB4): 0%
